Several values for one entry are separate records, joined by “and”; a condition that tells them apart may be missing. Identical values can stand only once. Inconclusive results are not listed. Activity calls are given as the source filed them. Unless noted, the call rests on the fitted dose curve.

A short description of assay [1]: Nuclear factor erythroid 2-related factor 2/antioxidant responsive element (Nrf2/ARE) small molecule agonists: qHTS cell viability counter screen in human keratinocytes (AID 1919968; active means well fitted curve in the direction sought with a large enough effect in the repeat runs; an effect the other way counts as inactive or inconclusive; further: nearly all actives have a fitted effect of over 55% in size). Put shortly:
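Cytotoxicity was multiplexed with the Nrf2/ARE luciferase assay in the same wells. Stably transfected HaCaT keratinocytes were treated with test compounds for 23 h at 37 C. Cell viability was then measured by CellTiter-Fluor fluorescence.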
(In general: Quantitative high-throughput screening tests each substance at several concentrations.)

The nature of assay [2]: Nuclear factor erythroid 2-related factor 2/antioxidant responsive element (Nrf2/ARE) small molecule agonists: luciferase reporter gene qHTS assay in human keratinocytes (AID 1919969; further: nearly all actives have a fitted effect of over 35% in size; further: potency means the concentration at half of the fitted maximal effect). (In general: Reporter assays use an easily measured gene product as a stand-in for the process of interest.)
Assay [3] addresses Gonadotropin-releasing hormone receptor (Homo sapiens) (UniProt P30968). Description: Human gonadotropin-releasing hormone receptor (GnRHR) small molecule agonists, calcium flux assay in GnRHR-HEK293 cells (AID 1920063). Further: nearly all actives have a fitted effect of over 35% in size. Put shortly:
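Agonist activity was measured as intracellular calcium flux in HEK293 cells engineered to stably express human GnRHR. After dye loading for 1 hour at 37 C, compounds in DMSO were added and fluorescence was followed for 3 minutes.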
Background: Calcium assays in cells follow changes in intracellular calcium, usually with a dye or a luminescent sensor.

Assay [4] in a line: G protein-coupled receptor (GPCR) small molecule agonists, calcium flux assay: HEK293 wild type cell line counter screen (AID 1920065). Put shortly: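 Seed cells, incubate 18 h (37 C, 5% CO2); add calcium dye, 1 h at 37 C; pin-transfer compounds, ATP control or DMSO; read fluorescence 480/540 nm each second for 3 min.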
The nature of assay [5]: p53 small molecule agonists, cell-based qHTS assay with human liver microsomes (AID 1963577). Put shortly:
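Fluorescence of the beta-lactamase reporter in p53RE-bla cells, detected with LiveBLAzer substrate (2 h, room temperature, dark), served as the read-out after 16 h compound exposure at 37 C with human liver microsomes and NADPH, each 0.5 mg/mL final.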

The nature of assay [6]: p53 small molecule agonists, cell-based qHTS assay with rat liver microsomes (AID 1963578). Put shortly:
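Cells carrying a p53 response element–beta-lactamase reporter were plated and rested 5 h, then dosed with compound in DMSO plus rat liver microsomes and NADPH, each at 0.5 mg/mL final. After 16 h at 37 C, LiveBLAzer substrate was added for 2 h.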

Assay [7] in a line: p53 small molecule agonists, cell-based qHTS assay with human liver microsomes: qHTS cell viability counter screen (AID 1963579). Further: nearly all actives have a fitted effect of over 45% in size. Put shortly: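 Cytotoxicity counter screen: p53RE-bla, 4,000 cells/well; 5 h settle, 37 C/5% CO2; cpd + HLM 0.5 mg/mL + NADPH 0.5 mg/mL (final); 16 h, 37 C; CellTiter-Glo, 30 min RT, luminescence.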
Assay [8] in a line: p53 small molecule agonists, cell-based qHTS assay with rat liver microsomes: qHTS cell viability counter screen (AID 1963580). Further: nearly all actives have a fitted effect of over 45% in size. Put shortly: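 Rat liver microsome (0.5 mg/mL final) and NADPH (0.5 mg/mL final) co-incubation with compounds for 16 h at 37 C on HCT-116 p53RE-bla cells; cytotoxicity taken from intracellular ATP luminescence.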
Assay [9] can be described thus: p53 small molecule agonists, cell-based qHTS assay: qHTS cell viability counter screen (AID 1963581). Further: nearly all actives have a fitted effect of over 45% in size. Further: potency means the concentration at half of the fitted maximal effect. Put shortly:
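Viability was counter-screened in parallel with the p53 agonist reporter by measuring intracellular ATP luminescence in the same HCT-116 p53RE-bla wells after 16 h compound treatment at 37 C.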

Assay [10] concerns the target 5-hydroxytryptamine receptor 2A (Homo sapiens) (UniProt P28223). Nature of the assay: 5-hydroxytryptamine receptor 2A (HTR2A) small molecule antagonists, cell-based qHTS assay (AID 1963586). Further: nearly all actives have a fitted effect of over 45% in size. Put shortly: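 CHO cells stably expressing human HTR2A were plated for 18 h at 37 C, then loaded with calcium dye for 1 h. Compounds were preincubated 5 min at room temperature before DOI (4 nM solution) was added. Kinetic fluorescence was read for 3 min.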

Assay [11] shares this target. Nature of the assay: 5-hydroxytryptamine receptor 2A (HTR2A) small molecule agonists, cell-based qHTS assay (AID 1963587). Further: nearly all actives have a fitted effect of over 30% in size. Put shortly: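 Kinetic calcium-flux fluorescence (2 min, 1 sec intervals) after compound addition in agonist mode. HTR2A-CHO cells were cultured 18 h, then dye-loaded 1 h at 37 C.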
For assay [12], the target named is Muscarinic acetylcholine receptor M1 (Homo sapiens) (UniProt P11229). Description: Cholinergic receptor muscarinic 1 (CHRM1) small molecule antagonists, cell-based qHTS assay (AID 1963588). Further: nearly all actives have a fitted effect of over 40% in size. Put shortly:
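Compounds were tested at 15 concentrations in three independent runs. Dye-loaded CHRM1-CHO cells were exposed 5 min at room temperature before stimulation by acetylcholine added at 50nM. Intracellular calcium was read kinetically on FDSS for 3 min.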

Assay [13] has the same target. Nature of the assay: Cholinergic receptor muscarinic 1 (CHRM1) small molecule agonists, cell-based qHTS assay (AID 1963589). Further: nearly all actives have a fitted effect of over 35% in size. Put shortly:
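Cells were plated and incubated 18 h at 37 C/5% CO2, loaded with calcium dye for 1 h at 37 C, then treated with compounds in DMSO. Fluorescence was recorded kinetically at 1 sec intervals.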

Assay [14] in a line: cAMP Responsive Elements (CRE) small molecule agonists, cell-based qHTS assay (AID 1963590). Put shortly:
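Cells carrying a CRE-driven beta-lactamase reporter (HEK 293T) are seeded, incubated overnight (18 h), and treated with test compounds for 3 h at 37 C; reporter activity is then detected with a FRET substrate after 2 h at room temperature.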

A short description of assay [15]: cAMP Responsive Elements (CRE) small molecule antagonists, cell-based qHTS assay (AID 1963591; active means well fitted inhibition curve with a large enough effect in the signal ratio in the repeat runs, not every such curve was filed as active; the % refers to the signal ratio). Put shortly:
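Cells (CRE-bla HEK 293T, DMEM with 10% dialyzed FBS and 25 mM HEPES) are seeded and incubated 18 h. Compounds are added with NKH477 agonist at 0.25 uM final for 3 h, then FRET substrate for 2 h.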

In assay [16] the target is Beta-2 adrenergic receptor (Homo sapiens) (UniProt P07550). Nature of the assay: Adrenergic beta2 receptor (ADRB2) small molecule antagonists, cell-based qHTS assay (AID 1963592). Further: series mostly up to about 92 µM; nearly all actives have a fitted effect of over 50% in size. Put shortly: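 Assay format: CHO-ADRB2 cells, 18-20hr seeding at 37C/5% CO2, then compound plus 1nM isoproterenol agonist mix for 0.5hr RT. Homogeneous time-resolved fluorescence cAMP detection after 1hr, expressed as 665/615 nm ratio.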
Chain of Beta-2 adrenergic receptor (Homo sapiens) (P07550 whole entry, looked up): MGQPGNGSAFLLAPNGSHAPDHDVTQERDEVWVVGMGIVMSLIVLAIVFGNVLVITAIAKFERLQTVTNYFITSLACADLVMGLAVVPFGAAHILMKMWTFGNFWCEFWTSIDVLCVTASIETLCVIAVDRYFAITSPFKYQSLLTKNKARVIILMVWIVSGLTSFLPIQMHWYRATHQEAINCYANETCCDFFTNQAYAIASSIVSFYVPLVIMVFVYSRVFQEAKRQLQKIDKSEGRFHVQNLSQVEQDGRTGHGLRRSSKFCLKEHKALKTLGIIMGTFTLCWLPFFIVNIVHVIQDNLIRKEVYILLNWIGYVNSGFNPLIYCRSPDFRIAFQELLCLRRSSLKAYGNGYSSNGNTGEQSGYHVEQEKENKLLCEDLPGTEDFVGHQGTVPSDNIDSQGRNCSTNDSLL

The target in assay [17] is D(2) dopamine receptor (Homo sapiens) (UniProt P14416). Description: Dopamine D2 receptor (DRD2) small molecule agonists, cell-based qHTS assay (AID 1963594). Further: nearly all actives have a fitted effect of over 35% in size. Put shortly:
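cAMP accumulation in DRD2-HEK293 cells measured by HTRF after 1 h detection; compounds added 10 min before NKH477 (200nM […]) forskolin-analogue stimulation, 30 min at room temperature, with Ro20-1724 present at 0.1 mM final.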

For assay [18] the target is unchanged. Description: Dopamine D2 receptor (DRD2) small molecule antagonists, cell-based qHTS assay (AID 1963595; active means well fitted inhibition curve with a large enough effect in the signal ratio in the repeat runs, with a control signal flat; the % refers to the signal ratio). Put shortly:
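HTRF cAMP read-out at 665 and 620 nm emission (340 nm excitation). Antagonist mode: compounds were tested against 12 nM quinpirole in DRD2-HEK293 cells, with 200 nM NKH477 raising cAMP and 0.1 mM Ro20-1724 blocking its breakdown.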

Assay [19] addresses KiSS-1 receptor (Homo sapiens) (UniProt Q969F8). Description: Human kisspeptin (KISS1R) small molecule agonists, calcium flux assay in KISS1R-HEK293 cells (AID 1920064; active means well fitted curve in the direction sought with a large enough effect in the repeat runs; an effect the other way counts as inactive or inconclusive). Put shortly:
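Agonist activity is monitored as intracellular calcium rise in engineered HEK293 cells carrying human KISS1R. Cells are dye-loaded for 1 h at 37 C before compound addition, and fluorescence is recorded for 3 min.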

Assay [20] deals with Beta-2 adrenergic receptor (Homo sapiens) (UniProt P07550). Description: Adrenergic beta2 receptor (ADRB2) small molecule agonists, cell-based qHTS assay (AID 1963593).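 Further: CHO cells stably overexpressing human ADRB2.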 Put shortly: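 CHO cells stably over-expressing ADRB2 were plated overnight at 37C, then dosed with compounds plus a stimulation mix containing 100uM IBMX and 25uM Ro-20-1724 for 0.5hr at room temperature. cAMP was measured by HTRF competition, 1hr.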

Chain of D(2) dopamine receptor (Homo sapiens) (P14416 whole entry, looked up): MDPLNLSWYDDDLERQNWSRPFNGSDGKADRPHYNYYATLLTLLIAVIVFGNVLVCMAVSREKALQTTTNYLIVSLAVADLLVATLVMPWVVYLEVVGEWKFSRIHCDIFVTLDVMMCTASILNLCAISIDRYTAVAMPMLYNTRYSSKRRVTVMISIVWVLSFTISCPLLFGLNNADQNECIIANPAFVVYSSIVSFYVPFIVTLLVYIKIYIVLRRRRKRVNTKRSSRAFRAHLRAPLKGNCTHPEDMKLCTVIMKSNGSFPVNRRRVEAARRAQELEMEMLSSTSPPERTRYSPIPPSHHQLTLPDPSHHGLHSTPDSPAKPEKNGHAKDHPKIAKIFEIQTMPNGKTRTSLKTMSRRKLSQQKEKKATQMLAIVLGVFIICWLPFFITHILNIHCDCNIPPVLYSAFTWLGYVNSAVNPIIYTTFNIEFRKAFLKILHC
Chain of KiSS-1 receptor (Homo sapiens) (Q969F8 whole entry, looked up): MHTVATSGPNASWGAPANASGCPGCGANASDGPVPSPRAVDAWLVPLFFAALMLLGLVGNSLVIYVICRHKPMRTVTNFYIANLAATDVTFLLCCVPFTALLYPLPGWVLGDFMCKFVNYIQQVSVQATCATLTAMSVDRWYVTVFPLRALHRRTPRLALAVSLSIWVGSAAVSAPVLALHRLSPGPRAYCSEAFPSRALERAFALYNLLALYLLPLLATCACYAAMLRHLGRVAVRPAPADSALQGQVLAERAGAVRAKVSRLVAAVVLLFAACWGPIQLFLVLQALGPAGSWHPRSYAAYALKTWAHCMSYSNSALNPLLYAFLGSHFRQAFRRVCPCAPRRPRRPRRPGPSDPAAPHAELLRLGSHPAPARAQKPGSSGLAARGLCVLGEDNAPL
Chain of Muscarinic acetylcholine receptor M1 (Homo sapiens) (P11229 whole entry, looked up): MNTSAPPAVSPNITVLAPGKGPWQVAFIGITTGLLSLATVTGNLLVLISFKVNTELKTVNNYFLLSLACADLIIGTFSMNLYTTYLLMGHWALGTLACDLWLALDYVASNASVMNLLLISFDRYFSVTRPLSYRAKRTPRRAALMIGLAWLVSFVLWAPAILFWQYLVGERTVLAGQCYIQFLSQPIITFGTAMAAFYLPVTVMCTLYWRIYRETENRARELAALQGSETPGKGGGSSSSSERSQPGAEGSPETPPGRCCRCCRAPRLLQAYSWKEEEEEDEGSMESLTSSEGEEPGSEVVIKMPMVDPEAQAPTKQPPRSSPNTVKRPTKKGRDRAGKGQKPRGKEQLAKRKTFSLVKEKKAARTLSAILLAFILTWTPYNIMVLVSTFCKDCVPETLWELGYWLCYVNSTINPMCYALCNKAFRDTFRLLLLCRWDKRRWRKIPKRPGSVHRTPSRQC
Chain of 5-hydroxytryptamine receptor 2A (Homo sapiens) (P28223 whole entry, looked up): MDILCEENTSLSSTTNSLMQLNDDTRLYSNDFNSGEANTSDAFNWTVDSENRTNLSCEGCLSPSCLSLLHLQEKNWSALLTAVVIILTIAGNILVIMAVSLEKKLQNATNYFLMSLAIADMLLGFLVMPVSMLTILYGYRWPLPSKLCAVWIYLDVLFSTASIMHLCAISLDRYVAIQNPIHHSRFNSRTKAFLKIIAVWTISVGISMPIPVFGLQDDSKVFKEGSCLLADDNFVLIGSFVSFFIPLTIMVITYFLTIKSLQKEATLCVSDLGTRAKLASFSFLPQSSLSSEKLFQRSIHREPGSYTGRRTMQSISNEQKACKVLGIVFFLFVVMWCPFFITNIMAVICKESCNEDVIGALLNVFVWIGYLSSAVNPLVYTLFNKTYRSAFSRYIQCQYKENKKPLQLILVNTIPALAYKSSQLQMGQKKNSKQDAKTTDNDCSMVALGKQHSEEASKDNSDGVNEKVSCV
Chain of Gonadotropin-releasing hormone receptor (Homo sapiens) (P30968 whole entry, looked up): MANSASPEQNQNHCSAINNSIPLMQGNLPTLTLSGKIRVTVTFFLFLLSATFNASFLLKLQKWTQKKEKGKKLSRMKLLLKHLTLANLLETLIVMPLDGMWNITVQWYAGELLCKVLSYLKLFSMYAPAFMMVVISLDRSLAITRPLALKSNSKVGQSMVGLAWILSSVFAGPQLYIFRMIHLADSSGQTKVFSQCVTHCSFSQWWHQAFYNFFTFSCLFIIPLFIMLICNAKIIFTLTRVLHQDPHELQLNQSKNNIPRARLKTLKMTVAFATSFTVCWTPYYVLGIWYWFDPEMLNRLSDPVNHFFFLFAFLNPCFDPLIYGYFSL

On to `Cc1cc(=O)[nH]c(C(C)C)n1`, for which the Potency result in assay [1], in [2], in assay [3], in [4], in assay [5] and in assay [6] was “inactive” throughout. Besides, the Potency result in [7], in assay [8], in assay [9], in assay [10], in assay [11] and in assay [12] was “inactive” each time. Moreover, the Potency result in assay [13], in assay [14], in assay [15], in assay [16], in assay [17] and in [18] was “inactive” each time.

Turning to `CCCCNC(=O)NS(=O)(=O)c1ccc(N)cc1`, the Potency result in assay [1], in assay [2], in assay [3], in assay [19], in assay [6] and in assay [7] was “inactive” throughout. Further, the Potency result in assay [8], in assay [9], in [10], in [11], in assay [12] and in assay [13] was “inactive” each time. In addition, the Potency entry in assay [14], in [15], in assay [16], in [17] and in assay [18] was “inactive” in each case.

In the case of `COC(=O)CCCC(=O)OC`, the Potency result in [1], in [2], in assay [3], in [4], in assay [5] and in assay [6] was “inactive” each time. For the same molecule, the Potency result in assay [7], in assay [8], in assay [9], in [10], in assay [11] and in assay [12] was “inactive” throughout. Further, the Potency entry in assay [13], in [14], in assay [15], in assay [16], in assay [17] and in assay [18] was “inactive” each time.

Take `C/C=C/c1ccc(OC)cc1`: the Potency result in assay [1], in assay [2], in [3], in assay [19], in assay [7] and in assay [8] was “inactive” throughout. Besides, the Potency result in assay [10], in assay [11], in [12], in [13], in assay [14] and in [20] was “inactive” throughout. The Potency result in [17] and in [18] was “inactive” each time.

For the molecule `C=C1C2CCC(C2)C1(C)C` (stereo not given), the Potency result in [1], in [2], in [3], in assay [4], in [5] and in assay [6] was “inactive” each time. In addition, the Potency result in assay [7], in assay [8], in assay [9], in assay [10], in [11] and in [12] was “inactive” each time. The Potency result in assay [13], in assay [14], in assay [15], in assay [16], in assay [17] and in assay [18] was “inactive” in each case.

As for `O=C(OCc1ccccc1)c1ccccc1O`, the Potency result in [1], in assay [3], in [4], in [5], in assay [6] and in assay [7] was “inactive” each time. The Potency entry in assay [8], in [10], in [11], in [12], in assay [13] and in assay [14] was “inactive” in each case. Also, the Potency result in assay [15], in [20], in [17] and in assay [18] was “inactive” throughout. Also, the Potency in assay [2] is 48.2 µM (active) and 54.5 µM (active); in [9], 45.8 µM (active).

Turning to `C1CCCNCC1`, the Potency result in assay [1], in [2], in [3], in [19], in assay [7] and in assay [8] was “inactive” in each case. Moreover, the Potency entry in [9], in [10], in assay [11], in assay [12], in assay [13] and in assay [14] was “inactive” in each case. Further, the Potency result in assay [15], in assay [16], in assay [20], in assay [17] and in [18] was “inactive” throughout.
